Values joined by “and” are separate entries in the source; they are usually repeats but may differ in a detail not shown here. Equal values may be shown once. This is part of a sample that, as a whole, favours compounds with a hit. Of some 79,000 tested, about 15% had one in any assay. A structure can be active in one record and inactive in another. Active and inactive are the calls of the source. Rule as the data show it: active = growth inhibition above about 70%; inactive = the rest.
Columns and labels:
[1] = NCI Yeast Anticancer Drug Screen. Data for the rad50 strain (AID 155);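 also: 0% = growth of vehicle-only cultures of the same strain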; conditions: S. cerevisiae rad50 strain growth inhibition, stronger effect = higher value
Outline: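 Readout: growth inhibition relative to vehicle-treated cultures. Compound exposure was carried out in a genetically defined yeast strain deficient in DNA damage repair.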

[2] = NCI Yeast Anticancer Drug Screen. Data for the mec2-1 strain (AID 157); conditions: S. cerevisiae mec2-1 strain, stronger effect = higher value
Outline: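 Yeast mec2-1 mutant treated with compound. Readout: growth inhibition vs vehicle controls.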

[3] = NCI Yeast Anticancer Drug Screen. Data for the sgs1 mgt1 strain (AID 161);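 also: 0% = growth of cultures given vehicle only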; conditions: S. cerevisiae sgs1 mgt1 strain, stronger effect = higher value
Outline: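 Test agents were incubated with a DNA-repair-mutant yeast strain. Growth was then read and compared against vehicle-treated controls.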

[4] = NCI Yeast Anticancer Drug Screen. Data for the cln2 rad14 strain (AID 165);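 also: 0% = growth equal to vehicle treated cultures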; conditions: S. cerevisiae cln2 rad14 strain, stronger effect = higher value
Outline: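 cln2 rad14 yeast strain; compound exposure; growth inhibition read vs vehicle controls.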

[5] = NCI Yeast Anticancer Drug Screen. Data for the bub3 strain (AID 167); conditions: S. cerevisiae bub3 mutant strain, stronger effect = higher value
Outline: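 Readout: yeast growth inhibition, expressed relative to vehicle-only wells. The test organism is a mutant strain from a panel with lesions in DNA repair or checkpoint genes.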

[6] = NCI Yeast Anticancer Drug Screen. Data for the mlh1 rad18 strain (AID 175); conditions: S. cerevisiae mlh1 rad18 strain growth inhibition, stronger effect = higher value
Outline: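 Yeast w/ defined DNA-repair lesions; compound exposure; growth vs vehicle controls → % inhibition.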

[7] = at 5.0 µM (retest, dose inferred, filed as 0.5)
[8] = at 50.0 µM (retest, dose inferred, filed as 5.0)

Compound	growth inhibition [1, 7]	growth inhibition [1, 8]	growth inhibition ([1]; at 50.0 µM)	growth inhibition [2, 7]	growth inhibition [2, 8]	growth inhibition ([2]; at 50.0 µM)	growth inhibition [3, 7]	growth inhibition [3, 8]	growth inhibition ([3]; at 50.0 µM)	growth inhibition [4, 7]	growth inhibition [4, 8]	growth inhibition ([4]; at 50.0 µM)	growth inhibition [5, 7]	growth inhibition [5, 8]	growth inhibition ([5]; at 50.0 µM)	growth inhibition [6, 7]	growth inhibition [6, 8]	growth inhibition ([6]; at 50.0 µM)
CCC1=C(C)/C(=C/c2[nH]c(C)c(CC)c2C)N=C1C	-3% (inactive) and -5% (inactive)	20% (inactive) and -58% (inactive)	61.1% (inactive) and 33% (inactive)	6% (inactive) and 0% (inactive)	48% (inactive) and 53% (inactive)	66.5% (inactive) and -2.85% (inactive)	0% (inactive) and -2% (inactive)	51% (inactive) and 32% (inactive)	76.2% (active) and 78.1% (active)	-12% (inactive) and -15% (inactive)	31% (inactive) and 6% (inactive)	18.6% (inactive) and -57.5% (inactive)	26% (inactive) and 5% (inactive)	45% (inactive) and 33% (inactive)	31.2% (inactive) and 22.6% (inactive)	-7% (inactive) and 4% (inactive)	61% (inactive) and 48% (inactive)	60.5% (inactive) and 21.7% (inactive)
Nc1nccnc1C(=O)O	-166% (inactive)	-152% (inactive)	-12.1% (inactive) and 7.75% (inactive)	-49% (inactive)	-52% (inactive)	20.9% (inactive) and 0.9% (inactive)	-63% (inactive)	-61% (inactive)	-2.45% (inactive) and 6.3% (inactive)	-59% (inactive)	-54% (inactive)	67.5% (inactive) and 5.6% (inactive)	-74% (inactive)	-75% (inactive)	18.8% (inactive) and -1.75% (inactive)	-145% (inactive)	-108% (inactive)	11.6% (inactive) and 8.25% (inactive)
Clc1c(C(Cl)(Cl)Cl)nsc1N1CCCCC1	17% (inactive)	58% (inactive)	50.6% (inactive)	16% (inactive)	51% (inactive)	23.1% (inactive)	-3% (inactive)	39% (inactive)	33.1% (inactive)	17% (inactive)	10% (inactive)	28% (inactive)	1% (inactive)	18% (inactive)	51.4% (inactive)	18% (inactive)	84% (active)	46.7% (inactive)
C[N+]1(Cc2ccc(Cl)c(Cl)c2)CCCC1C1CCCN(Cc2ccc(Cl)c(Cl)c2)C1 (configuration not stated)	-4% (inactive)	51% (inactive)	6.55% (inactive) and -11.7% (inactive)	-2% (inactive)	59% (inactive)	-3.95% (inactive) and 3.6% (inactive)	3% (inactive)	80% (active)	5.3% (inactive) and 14% (inactive)	-11% (inactive)	27% (inactive)	-15.3% (inactive) and 42.5% (inactive)	-1% (inactive)	61% (inactive)	22.2% (inactive) and 15.3% (inactive)	-2% (inactive)	76% (active)	29.1% (inactive) and 48.3% (inactive)
COc1cc2c(cc1O)C1CN(C2)Cc2cc(OC)c(O)cc21	-5% (inactive)	67% (inactive)	51.4% (inactive)	-3% (inactive)	78% (active)	35% (inactive)	-11% (inactive)	76% (active)	30.3% (inactive)	2% (inactive)	75% (active)	79.2% (active)	-2% (inactive)	69% (inactive)	33.7% (inactive)	14% (inactive)	80% (active)	74.3% (active)
O=C(Nc1cc(-c2ccccc2)[nH]n1)c1ccccc1F	41% (inactive)	59% (inactive)	88.1% (active)	35% (inactive)	69% (inactive)	86% (active)	39% (inactive)	83% (active)	92.8% (active)	30% (inactive)	54% (inactive)	66.5% (inactive)	42% (inactive)	55% (inactive)	89.3% (active)	43% (inactive)	86% (active)	89.6% (active)
CCC(C)[P+](c1ccccc1)(c1ccccc1)c1ccccc1 (configuration not stated)	2% (inactive)	36% (inactive)	62.9% (inactive) and 33.3% (inactive)	18% (inactive)	60% (inactive)	66% (inactive) and 29.6% (inactive)	-8% (inactive)	23% (inactive)	53.9% (inactive) and 19.9% (inactive)	-4% (inactive)	25% (inactive)	58.1% (inactive) and 36% (inactive)	-3% (inactive)	30% (inactive)	57.8% (inactive) and 36% (inactive)	21% (inactive)	54% (inactive)	72.4% (active) and 53.9% (inactive)
O=C(O)C1(Cc2ccccc2)Cc2cc3c(cc2C1)CCC3	5% (inactive)	5% (inactive)	90% (active)	-4% (inactive)	-4% (inactive)	92% (active)	0% (inactive)	0% (inactive)	87.2% (active)	2% (inactive)	2% (inactive)	89% (active)	-17% (inactive)	-17% (inactive)	89.7% (active)	8% (inactive)	8% (inactive)	84.8% (active)
O=C1CCC(c2ccccc2)(C2(c3ccccc3)CCC(=O)O2)O1 (configuration not stated)	1% (inactive)	7% (inactive)	17.4% (inactive) and 59.5% (inactive)	-4% (inactive)	4% (inactive)	4.8% (inactive) and 50.9% (inactive)	3% (inactive)	57% (inactive)	12.4% (inactive) and 70.5% (active)	4% (inactive)	52% (inactive)	4.35% (inactive) and 13.1% (inactive)	2% (inactive)	21% (inactive)	13.8% (inactive) and 10.7% (inactive)	4% (inactive)	47% (inactive)	-0.2% (inactive) and 63.1% (inactive)
CCOC(=O)C(CN)(c1ccccc1)c1ccccc1	-7% (inactive)	1% (inactive)	11.8% (inactive)	-4% (inactive)	8% (inactive)	-5.4% (inactive)	-4% (inactive)	-13% (inactive)	5.35% (inactive)	2% (inactive)	-12% (inactive)	43.8% (inactive)	-4% (inactive)	0% (inactive)	-1.15% (inactive)	-7% (inactive)	-10% (inactive)	17.1% (inactive)
O=C1/C(=C\c2ccc([N+](=O)[O-])cc2)Sc2scc(-c3ccc(O)c(O)c3)[n+]21	6% (inactive)	93% (active)	83.2% (active)	-10% (inactive)	95% (active)	93.8% (active)	14% (inactive)	96% (active)	94.9% (active)	-4% (inactive)	93% (active)	71.1% (active)	-19% (inactive)	98% (active)	92.5% (active)	23% (inactive)	97% (active)	90.8% (active)
Cc1c(OCc2cccc3ccccc23)ccc2c(=O)cc(SCCN3CCOCC3)oc12	10% (inactive)	25% (inactive)	65.7% (inactive)	-1% (inactive)	13% (inactive)	30.2% (inactive)	6% (inactive)	49% (inactive)	83% (active)	5% (inactive)	37% (inactive)	25.1% (inactive)	7% (inactive)	47% (inactive)	13.6% (inactive)	7% (inactive)	35% (inactive)	73.3% (active)
CCO/C(=C\C=O)C1CCC2C3CC=C4CC(OC(C)=O)CCC4(C)C3CCC12C (configuration not stated)	7% (inactive)	45% (inactive)	63.4% (inactive)	-1% (inactive)	75% (active)	51.5% (inactive)	8% (inactive)	86% (active)	55.9% (inactive)	2% (inactive)	53% (inactive)	55.1% (inactive)	-3% (inactive)	74% (active)	23.4% (inactive)	14% (inactive)	94% (active)	53.5% (inactive)
Nc1nc(=S)c2ncn(C3OC(CO)C(O)C3O)c2[nH]1 (configuration not stated)	79% (active)	5% (inactive)	12.5% (inactive) and 38.5% (inactive)	97% (active)	6% (inactive)	0.4% (inactive) and 92.5% (active)	66% (inactive)	26% (inactive)	-3.7% (inactive) and -8.45% (inactive)	49% (inactive)	9% (inactive)	4.9% (inactive) and 96.8% (active)	99% (active)	14% (inactive)	-4.2% (inactive) and 98% (active)	94% (active)	52% (inactive)	-11.9% (inactive) and 97.5% (active)

— PubChem BioAssay (NCI)
